Source: ChEMBL document CHEMBL1961873, “Compounds: GSK PKIS; Assays: Nanosyn kinase panel” (2012)

How the values were obtained:
[1] = target: T1, Inhibitor of nuclear factor kappa-B kinase subunit epsilon (Homo sapiens) (UniProt Q14164); conditions: at 1 µM;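 note: reported values are averaged percent inhibition figures against human IKKε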
T1 sequence (whole entry): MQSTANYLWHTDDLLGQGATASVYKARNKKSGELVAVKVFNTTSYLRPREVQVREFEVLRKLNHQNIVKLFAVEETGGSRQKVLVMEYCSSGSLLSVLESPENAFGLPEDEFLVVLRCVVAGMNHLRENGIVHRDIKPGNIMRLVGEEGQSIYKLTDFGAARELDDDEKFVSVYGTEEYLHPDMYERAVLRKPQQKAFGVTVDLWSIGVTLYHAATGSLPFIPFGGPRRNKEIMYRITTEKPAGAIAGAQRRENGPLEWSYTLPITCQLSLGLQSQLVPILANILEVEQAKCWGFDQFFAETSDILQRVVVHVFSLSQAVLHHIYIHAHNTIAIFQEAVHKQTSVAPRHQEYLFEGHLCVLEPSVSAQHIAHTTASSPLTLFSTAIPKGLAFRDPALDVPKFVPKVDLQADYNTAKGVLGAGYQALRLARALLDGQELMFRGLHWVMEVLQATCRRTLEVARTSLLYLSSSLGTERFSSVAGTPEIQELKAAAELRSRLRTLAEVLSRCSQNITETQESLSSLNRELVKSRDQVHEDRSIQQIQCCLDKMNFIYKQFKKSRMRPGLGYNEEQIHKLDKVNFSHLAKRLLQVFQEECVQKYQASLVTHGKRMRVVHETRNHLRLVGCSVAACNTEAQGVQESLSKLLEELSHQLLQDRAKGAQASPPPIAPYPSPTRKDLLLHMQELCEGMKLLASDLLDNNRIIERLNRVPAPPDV

[2] = target: T2, Serine/threonine-protein kinase Nek1 (Homo sapiens) (UniProt Q96PY6); conditions: at 0.1 µM
T2 sequence (whole entry): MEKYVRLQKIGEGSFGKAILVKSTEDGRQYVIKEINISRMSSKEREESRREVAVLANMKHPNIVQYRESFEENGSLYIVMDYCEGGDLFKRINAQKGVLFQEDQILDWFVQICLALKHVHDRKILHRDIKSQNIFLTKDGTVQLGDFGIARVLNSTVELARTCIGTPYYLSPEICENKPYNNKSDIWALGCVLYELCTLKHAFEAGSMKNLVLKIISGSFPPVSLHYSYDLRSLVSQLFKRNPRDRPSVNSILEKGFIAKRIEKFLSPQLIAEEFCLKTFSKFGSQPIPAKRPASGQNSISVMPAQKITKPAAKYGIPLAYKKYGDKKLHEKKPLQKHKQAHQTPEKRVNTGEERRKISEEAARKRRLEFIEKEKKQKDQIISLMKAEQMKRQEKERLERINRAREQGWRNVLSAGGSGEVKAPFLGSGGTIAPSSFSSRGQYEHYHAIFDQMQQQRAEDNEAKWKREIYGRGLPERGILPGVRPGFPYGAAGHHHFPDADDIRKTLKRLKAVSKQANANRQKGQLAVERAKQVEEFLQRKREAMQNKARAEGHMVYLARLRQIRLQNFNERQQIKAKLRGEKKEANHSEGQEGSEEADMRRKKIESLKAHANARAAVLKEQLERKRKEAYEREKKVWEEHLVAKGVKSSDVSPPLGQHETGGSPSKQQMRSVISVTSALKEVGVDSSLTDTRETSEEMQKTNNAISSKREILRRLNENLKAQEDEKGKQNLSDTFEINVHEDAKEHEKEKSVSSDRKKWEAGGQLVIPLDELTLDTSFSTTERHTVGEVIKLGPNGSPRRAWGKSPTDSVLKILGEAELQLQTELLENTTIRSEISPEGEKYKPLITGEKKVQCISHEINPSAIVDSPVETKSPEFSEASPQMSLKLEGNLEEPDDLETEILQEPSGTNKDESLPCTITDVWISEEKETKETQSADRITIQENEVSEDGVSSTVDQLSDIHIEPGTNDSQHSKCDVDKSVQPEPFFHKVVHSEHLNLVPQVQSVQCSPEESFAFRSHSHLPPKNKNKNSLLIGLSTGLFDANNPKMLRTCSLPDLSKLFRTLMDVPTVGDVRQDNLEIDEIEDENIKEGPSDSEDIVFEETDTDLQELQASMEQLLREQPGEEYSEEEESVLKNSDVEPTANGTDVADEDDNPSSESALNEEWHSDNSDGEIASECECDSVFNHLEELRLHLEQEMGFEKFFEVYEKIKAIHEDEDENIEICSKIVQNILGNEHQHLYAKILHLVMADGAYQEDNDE

[3] = target: T2, Serine/threonine-protein kinase Nek1 (Homo sapiens); conditions: at 1 µM
[4] = target: T3, Serine/threonine-protein kinase Nek2 (Homo sapiens) (UniProt P51955); conditions: at 0.1 µM
T3 sequence (whole entry): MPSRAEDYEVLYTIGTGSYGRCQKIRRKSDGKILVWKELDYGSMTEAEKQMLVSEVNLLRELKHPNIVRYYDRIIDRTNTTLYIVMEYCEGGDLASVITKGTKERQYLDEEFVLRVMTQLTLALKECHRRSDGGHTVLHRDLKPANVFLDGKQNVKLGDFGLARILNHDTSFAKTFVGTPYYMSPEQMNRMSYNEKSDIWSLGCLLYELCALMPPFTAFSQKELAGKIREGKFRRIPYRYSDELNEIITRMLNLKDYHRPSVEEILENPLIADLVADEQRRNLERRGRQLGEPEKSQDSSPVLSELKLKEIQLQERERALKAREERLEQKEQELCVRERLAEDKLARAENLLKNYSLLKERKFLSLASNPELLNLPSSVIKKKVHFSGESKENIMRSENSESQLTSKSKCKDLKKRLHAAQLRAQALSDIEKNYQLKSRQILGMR

[5] = target: T3, Serine/threonine-protein kinase Nek2 (Homo sapiens); conditions: at 1 µM
[6] = target: Serine/threonine-protein kinase Nek6 (Homo sapiens) (UniProt Q9HC98); conditions: at 0.1 µM
[7] = target: Serine/threonine-protein kinase Nek6 (Homo sapiens) (UniProt Q9HC98); conditions: at 1 µM
[8] = target: Serine/threonine-protein kinase Nek7 (Homo sapiens) (UniProt Q8TDX7); conditions: at 0.1 µM
[9] = target: Serine/threonine-protein kinase Nek7 (Homo sapiens) (UniProt Q8TDX7); conditions: at 1 µM
[10] = target: T4, Serine/threonine-protein kinase Nek9 (Homo sapiens) (UniProt Q8TD19); conditions: at 0.1 µM
T4 sequence (whole entry): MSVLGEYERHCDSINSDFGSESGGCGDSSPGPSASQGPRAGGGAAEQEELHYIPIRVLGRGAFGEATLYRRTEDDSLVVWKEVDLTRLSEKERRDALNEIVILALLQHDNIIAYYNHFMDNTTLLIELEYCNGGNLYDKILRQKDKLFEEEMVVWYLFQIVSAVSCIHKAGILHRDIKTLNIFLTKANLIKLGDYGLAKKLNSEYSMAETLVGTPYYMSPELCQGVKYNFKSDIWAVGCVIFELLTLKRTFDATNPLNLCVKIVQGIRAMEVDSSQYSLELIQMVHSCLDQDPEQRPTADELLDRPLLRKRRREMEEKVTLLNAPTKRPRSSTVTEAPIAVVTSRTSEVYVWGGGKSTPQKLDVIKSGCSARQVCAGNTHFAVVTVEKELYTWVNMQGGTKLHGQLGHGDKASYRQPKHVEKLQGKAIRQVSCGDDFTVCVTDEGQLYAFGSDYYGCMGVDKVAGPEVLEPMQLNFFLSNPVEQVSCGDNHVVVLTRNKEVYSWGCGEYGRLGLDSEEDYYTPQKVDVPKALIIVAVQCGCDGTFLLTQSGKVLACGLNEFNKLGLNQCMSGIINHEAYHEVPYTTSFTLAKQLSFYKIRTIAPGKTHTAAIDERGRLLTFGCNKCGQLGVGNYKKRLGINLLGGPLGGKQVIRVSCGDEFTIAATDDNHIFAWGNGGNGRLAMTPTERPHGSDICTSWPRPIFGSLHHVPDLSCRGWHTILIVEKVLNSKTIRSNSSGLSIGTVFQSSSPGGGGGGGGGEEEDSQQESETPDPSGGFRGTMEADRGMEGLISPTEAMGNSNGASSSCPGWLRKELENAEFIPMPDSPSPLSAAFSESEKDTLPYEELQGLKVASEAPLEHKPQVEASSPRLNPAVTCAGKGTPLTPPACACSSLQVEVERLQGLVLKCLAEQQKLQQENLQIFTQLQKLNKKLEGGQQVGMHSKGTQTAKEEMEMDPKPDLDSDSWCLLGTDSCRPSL

[11] = target: T4, Serine/threonine-protein kinase Nek9 (Homo sapiens); conditions: at 1 µM
[12] = target: Serine/threonine-protein kinase PLK1 (Homo sapiens) (UniProt P53350); conditions: at 0.1 µM
[13] = target: Serine/threonine-protein kinase PLK1 (Homo sapiens) (UniProt P53350); conditions: at 1 µM
[14] = target: T5, Dual specificity protein kinase TTK (Homo sapiens) (UniProt P33981); conditions: at 0.1 µM
T5 sequence (whole entry): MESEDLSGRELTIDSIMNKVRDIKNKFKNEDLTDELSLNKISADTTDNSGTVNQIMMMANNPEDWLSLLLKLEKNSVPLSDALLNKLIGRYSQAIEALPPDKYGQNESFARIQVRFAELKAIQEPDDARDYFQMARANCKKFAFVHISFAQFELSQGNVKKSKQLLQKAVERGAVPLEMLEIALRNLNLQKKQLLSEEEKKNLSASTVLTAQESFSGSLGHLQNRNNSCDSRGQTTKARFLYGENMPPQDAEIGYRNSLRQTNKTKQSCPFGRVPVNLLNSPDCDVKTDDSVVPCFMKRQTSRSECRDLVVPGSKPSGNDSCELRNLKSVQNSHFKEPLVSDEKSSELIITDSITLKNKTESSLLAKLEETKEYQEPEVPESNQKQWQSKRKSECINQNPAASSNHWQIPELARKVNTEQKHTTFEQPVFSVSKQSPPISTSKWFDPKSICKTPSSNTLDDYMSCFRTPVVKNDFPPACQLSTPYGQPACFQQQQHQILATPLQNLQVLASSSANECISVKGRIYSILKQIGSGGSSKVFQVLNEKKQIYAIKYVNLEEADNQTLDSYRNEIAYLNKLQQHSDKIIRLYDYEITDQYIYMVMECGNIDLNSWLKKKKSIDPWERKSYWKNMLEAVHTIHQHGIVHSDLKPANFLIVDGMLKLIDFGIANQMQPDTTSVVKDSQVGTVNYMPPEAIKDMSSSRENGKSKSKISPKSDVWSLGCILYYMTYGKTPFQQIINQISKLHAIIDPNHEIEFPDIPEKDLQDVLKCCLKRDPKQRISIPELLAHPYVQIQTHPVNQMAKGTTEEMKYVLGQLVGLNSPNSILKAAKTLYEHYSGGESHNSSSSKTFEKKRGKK

[15] = test system: T6, Receptor-type tyrosine-protein kinase FLT3 (Homo sapiens), P36888 [D835Y]; conditions: at 1 µM
T6 sequence (whole entry): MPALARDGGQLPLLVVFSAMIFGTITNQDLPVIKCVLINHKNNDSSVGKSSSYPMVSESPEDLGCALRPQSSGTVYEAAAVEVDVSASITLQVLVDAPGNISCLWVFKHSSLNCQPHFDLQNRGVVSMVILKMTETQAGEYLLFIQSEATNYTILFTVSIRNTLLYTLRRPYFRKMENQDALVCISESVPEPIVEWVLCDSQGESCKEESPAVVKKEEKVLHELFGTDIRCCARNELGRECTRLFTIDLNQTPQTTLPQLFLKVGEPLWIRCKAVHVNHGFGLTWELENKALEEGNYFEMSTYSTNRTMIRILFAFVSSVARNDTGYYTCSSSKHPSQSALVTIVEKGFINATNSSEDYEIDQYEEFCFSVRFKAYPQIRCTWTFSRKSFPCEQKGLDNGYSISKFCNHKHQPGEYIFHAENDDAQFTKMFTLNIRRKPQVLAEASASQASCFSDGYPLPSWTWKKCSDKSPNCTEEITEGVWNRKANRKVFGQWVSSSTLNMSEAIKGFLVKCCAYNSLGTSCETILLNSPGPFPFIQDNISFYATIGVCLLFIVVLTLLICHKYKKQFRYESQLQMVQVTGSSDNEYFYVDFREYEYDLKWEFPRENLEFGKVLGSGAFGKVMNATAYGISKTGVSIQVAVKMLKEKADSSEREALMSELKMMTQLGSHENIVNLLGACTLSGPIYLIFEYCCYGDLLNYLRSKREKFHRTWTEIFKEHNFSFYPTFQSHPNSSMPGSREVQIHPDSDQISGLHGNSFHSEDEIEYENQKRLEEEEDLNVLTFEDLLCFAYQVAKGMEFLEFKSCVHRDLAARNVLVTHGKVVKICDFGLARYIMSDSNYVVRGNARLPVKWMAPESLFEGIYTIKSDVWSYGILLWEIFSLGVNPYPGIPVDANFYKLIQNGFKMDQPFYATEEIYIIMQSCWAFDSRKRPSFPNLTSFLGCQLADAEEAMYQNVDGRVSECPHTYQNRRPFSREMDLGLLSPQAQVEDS

[16] = target: Vascular endothelial growth factor receptor 3 (Homo sapiens) (UniProt P35916); conditions: at 0.1 µM
[17] = target: Vascular endothelial growth factor receptor 3 (Homo sapiens) (UniProt P35916); conditions: at 1 µM
[18] = target: Macrophage colony-stimulating factor 1 receptor (Homo sapiens) (UniProt P07333); conditions: at 0.1 µM
[19] = target: Macrophage colony-stimulating factor 1 receptor (Homo sapiens) (UniProt P07333); conditions: at 1 µM
[20] = target: Tyrosine-protein kinase Fyn (Homo sapiens) (UniProt P06241); conditions: at 0.1 µM
Tyrosine-protein kinase Fyn (Homo sapiens), sequence (P06241 2-537 limits assumed): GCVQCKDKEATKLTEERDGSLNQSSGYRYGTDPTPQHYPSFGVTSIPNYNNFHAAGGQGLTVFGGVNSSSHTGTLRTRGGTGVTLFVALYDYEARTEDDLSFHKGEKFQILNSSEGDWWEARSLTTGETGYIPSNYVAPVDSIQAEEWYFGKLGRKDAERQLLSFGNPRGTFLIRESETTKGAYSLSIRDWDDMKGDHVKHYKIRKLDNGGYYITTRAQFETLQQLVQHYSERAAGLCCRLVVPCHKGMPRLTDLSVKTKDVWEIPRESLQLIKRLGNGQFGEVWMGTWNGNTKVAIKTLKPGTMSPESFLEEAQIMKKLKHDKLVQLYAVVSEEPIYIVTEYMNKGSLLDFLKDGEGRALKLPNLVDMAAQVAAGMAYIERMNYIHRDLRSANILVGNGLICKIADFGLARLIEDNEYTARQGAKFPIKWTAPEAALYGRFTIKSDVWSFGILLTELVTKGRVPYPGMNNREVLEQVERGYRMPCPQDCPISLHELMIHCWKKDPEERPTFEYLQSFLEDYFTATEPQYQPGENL

Vascular endothelial growth factor receptor 3 (Homo sapiens), sequence (P35916 whole entry): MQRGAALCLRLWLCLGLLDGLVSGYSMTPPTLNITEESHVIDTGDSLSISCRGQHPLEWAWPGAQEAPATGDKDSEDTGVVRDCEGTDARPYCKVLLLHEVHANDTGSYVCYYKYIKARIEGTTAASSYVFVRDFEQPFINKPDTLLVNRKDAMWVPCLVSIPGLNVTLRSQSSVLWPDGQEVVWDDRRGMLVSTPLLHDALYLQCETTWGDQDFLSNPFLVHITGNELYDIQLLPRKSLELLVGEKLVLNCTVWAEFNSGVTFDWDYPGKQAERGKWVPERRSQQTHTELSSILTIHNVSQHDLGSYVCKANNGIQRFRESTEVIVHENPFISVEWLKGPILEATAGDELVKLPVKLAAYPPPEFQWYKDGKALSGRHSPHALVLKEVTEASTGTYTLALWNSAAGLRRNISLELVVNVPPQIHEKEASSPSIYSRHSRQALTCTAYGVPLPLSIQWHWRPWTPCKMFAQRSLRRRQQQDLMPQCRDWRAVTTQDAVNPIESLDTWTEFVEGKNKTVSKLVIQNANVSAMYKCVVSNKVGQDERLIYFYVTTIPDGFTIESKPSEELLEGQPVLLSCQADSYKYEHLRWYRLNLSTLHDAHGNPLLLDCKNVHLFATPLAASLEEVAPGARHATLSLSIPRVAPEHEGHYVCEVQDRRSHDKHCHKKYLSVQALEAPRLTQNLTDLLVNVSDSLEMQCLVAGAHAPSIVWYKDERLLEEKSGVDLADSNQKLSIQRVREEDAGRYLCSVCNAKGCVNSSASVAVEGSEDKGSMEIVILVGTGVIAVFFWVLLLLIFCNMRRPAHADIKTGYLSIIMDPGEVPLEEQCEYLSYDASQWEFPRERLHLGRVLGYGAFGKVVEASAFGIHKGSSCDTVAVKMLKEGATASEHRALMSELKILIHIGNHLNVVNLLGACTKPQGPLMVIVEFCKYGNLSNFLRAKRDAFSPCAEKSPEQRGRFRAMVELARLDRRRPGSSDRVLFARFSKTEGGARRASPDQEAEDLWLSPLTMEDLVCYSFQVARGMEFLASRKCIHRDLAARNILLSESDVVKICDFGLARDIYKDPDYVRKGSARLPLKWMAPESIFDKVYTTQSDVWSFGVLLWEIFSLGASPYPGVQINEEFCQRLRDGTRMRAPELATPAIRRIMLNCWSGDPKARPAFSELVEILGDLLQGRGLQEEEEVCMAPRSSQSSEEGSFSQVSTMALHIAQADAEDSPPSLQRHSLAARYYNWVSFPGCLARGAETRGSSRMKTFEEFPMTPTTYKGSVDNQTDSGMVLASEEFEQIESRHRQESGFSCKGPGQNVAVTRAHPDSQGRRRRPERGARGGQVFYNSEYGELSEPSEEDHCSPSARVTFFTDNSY
Macrophage colony-stimulating factor 1 receptor (Homo sapiens), sequence (P07333 whole entry): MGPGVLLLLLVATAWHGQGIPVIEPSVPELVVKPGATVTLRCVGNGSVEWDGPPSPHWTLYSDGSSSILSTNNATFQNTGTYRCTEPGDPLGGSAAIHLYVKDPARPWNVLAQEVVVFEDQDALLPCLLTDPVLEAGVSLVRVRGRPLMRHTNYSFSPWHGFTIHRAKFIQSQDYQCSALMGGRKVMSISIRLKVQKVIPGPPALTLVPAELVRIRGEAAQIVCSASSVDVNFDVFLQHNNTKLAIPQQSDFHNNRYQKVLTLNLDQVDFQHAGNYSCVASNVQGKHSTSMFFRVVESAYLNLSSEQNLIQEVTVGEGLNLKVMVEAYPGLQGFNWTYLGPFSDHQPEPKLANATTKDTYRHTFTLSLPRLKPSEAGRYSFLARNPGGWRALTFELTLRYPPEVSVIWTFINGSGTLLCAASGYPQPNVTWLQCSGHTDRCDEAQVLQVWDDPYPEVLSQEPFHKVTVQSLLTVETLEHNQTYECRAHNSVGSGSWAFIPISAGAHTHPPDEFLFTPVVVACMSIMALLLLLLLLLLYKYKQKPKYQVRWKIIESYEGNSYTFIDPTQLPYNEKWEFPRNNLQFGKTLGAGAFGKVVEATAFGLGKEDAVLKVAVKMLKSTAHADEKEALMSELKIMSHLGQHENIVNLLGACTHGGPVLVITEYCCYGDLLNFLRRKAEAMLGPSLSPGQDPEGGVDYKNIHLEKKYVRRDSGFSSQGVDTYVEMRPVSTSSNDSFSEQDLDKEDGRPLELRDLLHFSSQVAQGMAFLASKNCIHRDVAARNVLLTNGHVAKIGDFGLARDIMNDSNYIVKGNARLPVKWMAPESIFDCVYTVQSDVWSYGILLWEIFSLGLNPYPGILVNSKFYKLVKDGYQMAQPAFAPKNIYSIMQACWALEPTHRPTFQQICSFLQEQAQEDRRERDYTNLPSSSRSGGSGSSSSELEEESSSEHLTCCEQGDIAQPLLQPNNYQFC
Serine/threonine-protein kinase Nek7 (Homo sapiens), sequence (Q8TDX7 whole entry, looked up): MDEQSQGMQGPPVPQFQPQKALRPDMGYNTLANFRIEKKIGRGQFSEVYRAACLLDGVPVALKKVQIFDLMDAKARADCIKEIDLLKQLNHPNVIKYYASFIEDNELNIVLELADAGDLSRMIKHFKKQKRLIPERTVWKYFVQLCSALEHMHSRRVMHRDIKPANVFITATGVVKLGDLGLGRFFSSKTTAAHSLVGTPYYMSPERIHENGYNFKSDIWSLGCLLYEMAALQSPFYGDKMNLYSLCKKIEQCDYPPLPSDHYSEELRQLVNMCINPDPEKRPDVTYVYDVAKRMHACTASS
Serine/threonine-protein kinase PLK1 (Homo sapiens), sequence (P53350 whole entry): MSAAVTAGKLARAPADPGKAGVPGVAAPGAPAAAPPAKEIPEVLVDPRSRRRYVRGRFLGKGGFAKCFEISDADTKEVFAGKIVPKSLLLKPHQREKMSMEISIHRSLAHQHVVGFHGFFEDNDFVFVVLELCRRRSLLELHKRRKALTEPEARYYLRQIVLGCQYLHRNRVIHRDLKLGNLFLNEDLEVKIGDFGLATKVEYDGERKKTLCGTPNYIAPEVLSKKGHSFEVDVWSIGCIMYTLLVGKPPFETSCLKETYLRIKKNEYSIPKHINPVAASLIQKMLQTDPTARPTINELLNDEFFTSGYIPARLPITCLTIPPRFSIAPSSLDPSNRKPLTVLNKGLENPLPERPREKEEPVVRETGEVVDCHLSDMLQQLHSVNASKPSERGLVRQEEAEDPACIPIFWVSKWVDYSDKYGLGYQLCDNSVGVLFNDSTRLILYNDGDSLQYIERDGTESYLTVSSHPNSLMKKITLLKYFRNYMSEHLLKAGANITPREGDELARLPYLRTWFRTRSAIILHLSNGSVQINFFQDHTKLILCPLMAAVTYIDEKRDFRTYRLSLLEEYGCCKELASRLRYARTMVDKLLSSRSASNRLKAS
Serine/threonine-protein kinase Nek6 (Homo sapiens), sequence (Q9HC98 whole entry): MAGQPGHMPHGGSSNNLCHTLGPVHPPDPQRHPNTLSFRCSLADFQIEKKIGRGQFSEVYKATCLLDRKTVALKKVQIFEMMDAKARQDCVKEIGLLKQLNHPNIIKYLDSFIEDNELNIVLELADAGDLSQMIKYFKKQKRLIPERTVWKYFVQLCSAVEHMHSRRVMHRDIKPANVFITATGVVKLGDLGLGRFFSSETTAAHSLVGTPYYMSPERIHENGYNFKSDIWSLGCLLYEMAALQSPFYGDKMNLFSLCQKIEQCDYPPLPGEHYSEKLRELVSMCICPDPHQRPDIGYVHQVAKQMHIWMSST

| Structure (SMILES) | inhibition [1] [%] | inhibition [2] [%] | inhibition [3] [%] | inhibition [4] [%] | inhibition [5] [%] | inhibition [6] [%] | inhibition [7] [%] | inhibition [8] [%] | inhibition [9] [%] | inhibition [10] [%] | inhibition [11] [%] | inhibition [12] [%] | inhibition [13] [%] | inhibition [14] [%] | inhibition [15] [%] | inhibition [16] [%] | inhibition [17] [%] | inhibition [18] [%] | inhibition [19] [%] | inhibition [20] [%] |
| --- | --- | --- | --- | --- | --- | --- | --- | --- | --- | --- | --- | --- | --- | --- | --- | --- | --- | --- | --- | --- |
| CCCN1CCC(c2ccc(Nc3nc(Nc4cc(F)ccc4C(N)=O)c4cc[nH]c4n3)c(OC)c2)CC1 | 5.85 | 4.68 | 21.6 | 4.85 | 17.6 | 4.35 | 8.4 | 7.49 | 8.87 | 8.38 | 32.5 | 12.5 | 49.8 | 81.5 | 56 | -1.93 | 2.22 | 34.3 | 81.5 | 3.91 |
| CCn1c(-c2nonc2N)nc2ccccc21 | 1.58 | 2.18 | 2.6 | 3.43 | 4.15 | 5.78 | 0.38 | 2.9 | 4.22 | 0.97 | 0.94 | 6.53 | 2.85 | 3.51 | -3.67 | 5.92 | 5.29 | 0.61 | 2.71 | 0.86 |
